Laboratory results as given in PubChem BioAssay (Tox21).
Values joined by “and” are separate entries in the source; they are usually repeats but may differ in a detail not shown here. Equal entries are not always repeated. Records with an inconclusive call do not appear. A structure can be active in one record and inactive in another. Active and inactive are the calls of the source. Unless noted, calls come from the whole dose curve; as a rule, active = well fitted curve in the direction sought with a large enough effect in the repeat runs; inconclusive = weak or mixed curves; inactive = no such curve, though single readings can be large; an effect the other way counts as inactive or inconclusive.

Assays:
[1] = qHTS assay to test for compound auto fluorescence at 535 nm (green) in HEK293 cells (AID 720680)
[2] = qHTS assay to test for compound auto fluorescence at 460 nm (blue) in HEK293 cell free culture (AID 720681)
Outline: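 Test compounds were pinned into cell-free culture medium (DMEM with 10% FBS) and fluorescence was read directly at Ex/Em 405/460 nm. Signals were expressed as fluorescence equivalents of triamterene, with DMSO vehicle as control.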

[3] = qHTS assay to test for compound auto fluorescence at 535 nm (green) in HEK293 cell free culture (AID 720682)
Outline: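 Measurement is a direct plate read of green fluorescence (485 nm in, 535 nm out) after compound addition to serum-supplemented DMEM lacking cells, with fluorescein used to express intensities.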

[4] = qHTS assay to test for compound auto fluorescence at 590 nm (red) in HEK293 cell free culture (AID 720683)
Outline: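 Tox21 10K library compounds were pinned into cell-free DMEM with 10% FBS and fluorescence was read at excitation 540 nm. Activity is expressed as Rose Bengal sodium equivalency.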

[5] = qHTS assay to test for compound auto fluorescence at 590 nm (red) in HepG2 cell free culture (AID 720684)
Outline: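 Red fluorescence (540 nm excitation, 590 nm emission) was measured after compound transfer into cell-free MEM supplemented with 10% FBS. Values are equivalencies against Rose Bengal sodium.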

[6] = qHTS assay to test for compound auto fluorescence at 460 nm (blue) in HepG2 cell free culture (AID 720685)
Outline: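 Compound (23 nL) or DMSO pinned into cell-free MEM with 10% FBS; blue fluorescence read at 405/460 nm excitation/emission, expressed as auto-fluorescence equivalency to triamterene.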

[7] = qHTS assay to test for compound auto fluorescence at 535 nm (green) in HepG2 cell free culture (AID 720686)
[8] = qHTS assay to test for compound auto fluorescence at 460 nm (blue) in HepG2 cells (AID 720687)
Outline: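 Cells (2,000/well in MEM with 10% FBS) attached overnight at 37 C, then were exposed to compound or DMSO for 1 hr at 37 C, 5% CO2. Fluorescence read at Ex/Em 405/460 nm, expressed as triamterene-equivalent signal.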

[9] = target: Glucocorticoid receptor (Homo sapiens) (UniProt P04150); experiment: qHTS assay to identify small molecule agonists of the glucocorticoid receptor (GR) signaling pathway (AID 720691; active = well fitted activation curve with a large enough effect in the signal ratio in the repeat runs, not every such curve was filed as active; the % refers to the signal ratio; note: potency is the fitted concentration of half-maximal effect); settings: GR-bla HeLa, beta-lactamase reporter ratio, 18 h; activation: at 62.4 µM (top of the series)
Sequence of Glucocorticoid receptor (Homo sapiens) (P04150 whole entry, looked up): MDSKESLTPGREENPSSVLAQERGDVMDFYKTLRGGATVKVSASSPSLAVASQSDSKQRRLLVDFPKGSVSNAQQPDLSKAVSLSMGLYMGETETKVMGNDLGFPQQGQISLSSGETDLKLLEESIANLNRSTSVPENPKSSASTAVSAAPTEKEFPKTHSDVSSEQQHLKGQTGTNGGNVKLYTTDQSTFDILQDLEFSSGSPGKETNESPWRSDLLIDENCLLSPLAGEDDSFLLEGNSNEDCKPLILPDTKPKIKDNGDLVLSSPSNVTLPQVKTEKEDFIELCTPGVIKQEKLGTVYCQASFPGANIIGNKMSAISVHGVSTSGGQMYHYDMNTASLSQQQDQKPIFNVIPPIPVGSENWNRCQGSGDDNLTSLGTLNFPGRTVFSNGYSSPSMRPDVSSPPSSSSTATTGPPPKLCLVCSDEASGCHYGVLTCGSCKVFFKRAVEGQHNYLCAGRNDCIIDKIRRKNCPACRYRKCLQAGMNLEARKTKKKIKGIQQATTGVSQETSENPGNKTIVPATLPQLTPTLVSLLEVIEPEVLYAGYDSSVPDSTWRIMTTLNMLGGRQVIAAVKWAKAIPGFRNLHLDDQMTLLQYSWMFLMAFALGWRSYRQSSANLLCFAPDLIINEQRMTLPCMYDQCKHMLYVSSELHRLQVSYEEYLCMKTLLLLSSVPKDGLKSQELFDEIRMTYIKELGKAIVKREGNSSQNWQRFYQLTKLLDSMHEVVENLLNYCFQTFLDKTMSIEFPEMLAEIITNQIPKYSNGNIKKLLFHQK
Outline: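 Agonist mode in a HeLa line carrying a GRE-controlled beta-lactamase reporter. Compounds act for 18 h at 37 C before a 2 h room-temperature FRET substrate step and fluorescence reading.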

[10] = target: Glucocorticoid receptor (Homo sapiens) (UniProt P04150); experiment: qHTS assay to identify small molecule antagonists of the glucocorticoid receptor (GR) signaling pathway (AID 720692; active = well fitted inhibition curve with a large enough effect in the signal ratio in the repeat runs, not every such curve was filed as active; the % refers to the signal ratio)
Outline: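 Cells plated, rested 4 h at 37 C/5% CO2; compounds in DMSO pin-transferred; dexamethasone added to 5 nM final; 18 h at 37 C; B/G FRET substrate added, 2 h room temperature; fluorescence measured.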

[11] = qHTS assay to identify small molecule antagonists of the glucocorticoid receptor (GR) signaling pathway - cell viability counter screen (AID 720693); note: nearly all actives have a fitted effect of over 55% in size
[12] = qHTS assay for identifying genotoxic compounds that show differential cytotoxicity against isogenic chicken DT40 cell lines with known DNA damage response pathways - wild type cell line (AID 743012); note: nearly all actives have a fitted effect of over 60% in size; note: potency is the fitted concentration of half-maximal effect
Outline: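 Cells (DT40 wild type, 300/well) are treated with DMSO-dissolved compounds after a ~0.5 h pre-incubation and kept 40 h at 37 C/5% CO2. Viability is then measured by CellTiter-Glo luminescence following 30 min at room temperature.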

[13] = qHTS assay for identifying genotoxic compounds that show differential cytotoxicity against isogenic chicken DT40 cell lines with known DNA damage response pathways - Rad54/Ku70 mutant cell line (AID 743015); note: nearly all actives have a fitted effect of over 60% in size; note: potency is the fitted concentration of half-maximal effect
[14] = qHTS assay to identify small molecule antagonists of the androgen receptor (AR) signaling pathway - cell viability counter screen (AID 743033; note: nearly all actives have a fitted effect of over 45% in size)
[15] = qHTS assay for identifying genotoxic compounds that show differential cytotoxicity against isogenic chicken DT40 cell lines with known DNA damage response pathways - Rev3 mutant cell line (AID 743014); note: nearly all actives have a fitted effect of over 55% in size
[16] = qHTS assay to identify small molecule antagonists of the androgen receptor (AR) signaling pathway using the MDA cell line - cell viability counter screen (AID 743041; note: nearly all actives have a fitted effect of over 45% in size)
Outline: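 MDA-kb2 AR-luc human breast carcinoma cells (MMTV-luciferase, AR/GR responsive) were treated with compounds plus R1881 agonist for 16 h at 37 °C. Viability was read as CellTiter-Fluor fluorescence in the same wells as the reporter assay.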

[17] = target: Androgen receptor (Homo sapiens) (UniProt P10275); experiment: qHTS assay to identify small molecule antagonists of the androgen receptor (AR) signaling pathway (AID 743035; active = well fitted inhibition curve with a large enough effect in the signal ratio in the repeat runs, not every such curve was filed as active; the % refers to the signal ratio)
Sequence of Androgen receptor (Homo sapiens) (P10275 whole entry, looked up): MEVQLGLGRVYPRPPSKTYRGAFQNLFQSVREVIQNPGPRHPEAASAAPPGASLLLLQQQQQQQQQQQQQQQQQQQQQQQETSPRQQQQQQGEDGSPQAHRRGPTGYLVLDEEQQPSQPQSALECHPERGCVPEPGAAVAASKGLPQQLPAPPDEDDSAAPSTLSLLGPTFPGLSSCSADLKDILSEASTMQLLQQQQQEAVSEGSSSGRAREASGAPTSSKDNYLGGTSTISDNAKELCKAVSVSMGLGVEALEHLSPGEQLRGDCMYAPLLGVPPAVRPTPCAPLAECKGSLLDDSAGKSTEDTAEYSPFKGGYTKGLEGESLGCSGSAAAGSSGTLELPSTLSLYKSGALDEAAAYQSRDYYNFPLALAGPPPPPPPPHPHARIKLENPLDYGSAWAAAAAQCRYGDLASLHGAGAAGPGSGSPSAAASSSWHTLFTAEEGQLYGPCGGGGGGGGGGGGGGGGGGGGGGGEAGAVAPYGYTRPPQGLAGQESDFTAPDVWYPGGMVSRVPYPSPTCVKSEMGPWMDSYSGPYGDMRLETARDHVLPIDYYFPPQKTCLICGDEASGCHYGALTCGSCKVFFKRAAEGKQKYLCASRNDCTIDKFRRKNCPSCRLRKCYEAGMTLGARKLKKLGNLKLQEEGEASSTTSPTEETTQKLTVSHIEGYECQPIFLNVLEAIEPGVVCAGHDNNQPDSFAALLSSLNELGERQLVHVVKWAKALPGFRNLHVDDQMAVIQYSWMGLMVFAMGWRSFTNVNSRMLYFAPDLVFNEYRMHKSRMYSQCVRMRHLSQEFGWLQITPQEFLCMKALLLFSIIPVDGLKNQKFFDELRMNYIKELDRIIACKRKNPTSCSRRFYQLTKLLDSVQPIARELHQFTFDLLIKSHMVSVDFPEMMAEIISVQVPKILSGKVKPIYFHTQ
Outline: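 Antagonism is scored as loss of R1881-driven beta-lactamase reporter expression in HEK293 cells carrying the reporter under a UAS element, after 16 h co-treatment at 37C and a 2 h room-temperature FRET substrate read.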

[18] = target: Androgen receptor (Homo sapiens) (UniProt P10275); experiment: qHTS assay to identify small molecule agonists of the androgen receptor (AR) signaling pathway (AID 743036; active = well fitted activation curve with a large enough effect in the signal ratio in the repeat runs, with a control signal flat, not every such curve was filed as active; the % refers to the signal ratio)
Outline: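 Beta-lactamase under UAS control, stably integrated in HEK293 GripTite cells, reports receptor activation. After 16 h compound treatment, cells received FRET substrate for 2 h at room temperature before fluorescence reading.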

[19] = target: Androgen receptor (Homo sapiens) (UniProt P10275); experiment: qHTS assay to identify small molecule agonists of the androgen receptor (AR) signaling pathway using the MDA cell line (AID 743040; note: nearly all actives have a fitted effect of over 20% in size)
Outline: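 MDA-kb2 breast carcinoma cells stably carrying an MMTV-driven luciferase reporter (AR- and GR-responsive) were seeded and held 5 h at 37C, 0% CO2, then exposed to compounds in DMSO for 16 h. Luminescence was read 30 min after ONE-Glo addition.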

[20] = target: Androgen receptor (Homo sapiens) (UniProt P10275); experiment: qHTS assay to identify small molecule antagonists of the androgen receptor (AR) signaling pathway using the MDA cell line (AID 743042; note: nearly all actives have a fitted effect of over 55% in size)
Outline: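 MDA-kb2 cells (human breast carcinoma, stably carrying an MMTV-luciferase reporter responsive to AR and GR) were plated at 3,000 cells/well and preincubated 5 hr at 37C, then given compound plus R1881 agonist for 16 h. ONE-Glo luminescence was read.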
% is set by controls: 0 for no effect and ±100 for the full control effect.

CNC(=O)CSP(=O)(OC)OC
inactive: outcome [1] | Potency [2] | outcome [3] | outcome [4] | outcome [5] | Potency [6] | Potency [7] | Potency [8] | Potency [9] | Potency [10] | Potency [11] | Potency [12] | Potency [13] | Potency [14]

CCN(CC)C(=S)S
inactive: outcome [1] | Potency [2] | outcome [3] | outcome [4] | outcome [5] | Potency [6] | Potency [7] | Potency [8] | Potency [10] | Potency [11]
active: Potency [12] 2.66 µM and 5.42 µM and 433 nM | Potency [13] 5.31 µM and 5.42 µM and 486 nM
inactive and 4.9 µM (active): Potency [9]

CCCCC/C=C\C/C=C\C/C=C\C/C=C\CCCC(=O)NCC(=O)O
inactive: fluorescence, % of fluorescein [1] -0.212% [at 3.72 µM] | fluorescence, % of fluorescent control [2] -0.0427% [at 3.72 µM] | activity change [3] 0.0424% [at 3.72 µM] | fluorescence, % of fluorescent control [4] 0.173% [at 3.72 µM] | fluorescence, % of Rose Bengal [5] 0.0912% [at 3.72 µM] | fluorescence, % of fluorescent control [6] -0.0542% [at 3.72 µM] | fluorescence, % of fluorescein control [7] 0.0024% [at 3.72 µM] | fluorescence, % of fluorescent control [8] -0.108% [at 3.72 µM] | activation [9] 0.54% [at 6.9 µM] | activity change, negative = inhibition [10] 22.5% [at 7.04 µM] | viability change, negative = cytotoxic [11] -8.97% [at 7.04 µM] | activity change, negative = cytotoxicity [12] 16.5% [at 8.52 µM] | activity change, negative = cytotoxicity [13] 4.36% [at 8.55 µM]

COc1nc(C)nc(NC(=O)NS(=O)(=O)c2ccccc2Cl)n1
inactive: outcome [1] | Potency [2] | outcome [3] | outcome [4] | outcome [5] | Potency [6] | Potency [7] | Potency [8] | Potency [9] | Potency [10] | Potency [11] | Potency [12] | Potency [15] | Potency [13] | Potency [14] | Potency [16]

O=NN(CCO)CCO
inactive: outcome [1] | Potency [2] | outcome [3] | outcome [4] | outcome [5] | Potency [6] | Potency [7] | Potency [8] | Potency [9] | Potency [10] | Potency [11] | Potency [12] | Potency [13] | Potency [14] | Potency [17] | outcome [18] | outcome [19] | Potency [16] | Potency [20]

CCCCc1ccccc1
inactive: outcome [1] | Potency [2] | outcome [3] | outcome [4] | outcome [5] | Potency [6] | Potency [7] | Potency [8] | Potency [9] | Potency [10] | Potency [11] | Potency [12] | Potency [15] | Potency [13] | Potency [14] | Potency [16]

Cc1c([N+](=O)[O-])cc2c(c1[N+](=O)[O-])C(C)(C)CC2(C)C
inactive: outcome [1] | Potency [2] | outcome [3] | outcome [4] | outcome [5] | Potency [6] | Potency [7] | Potency [8] | Potency [9] | Potency [10] | Potency [11] | Potency [12] | Potency [13] | Potency [14] | Potency [16]
